This note sets out measurements from PubChem BioAssay (NCATS).

The structures appear in SMILES notation. Several values for one entry are separate records, joined by “and”; a condition that tells them apart may be missing. Equal values may be shown once. Records with an inconclusive call do not appear. Activity calls are given as the source filed them. Calls come from the whole dose curve; as a rule, active = well fitted cell-killing curve with a large enough effect; inconclusive = small, poorly fitted or top-dose-only effect, or effect the other way, or another doubt; inactive = no such curve, though single readings can be large or run the other way.
Potency is the fitted concentration of half-maximal effect.

This assay in a line: Identifying Small Molecule Inhibitors of Pancreatic Cancer Stem Cells (Panc1, Adherent) (AID 1259362).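 For viability, % of control: compound exposure lasted 48 h before the viability read.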 As to conditions: Potency: viability; series mostly up to 46.1 µM; viability, % of control: at the top concentration. From the text: Progenitor-like cancer cells, often referred to as cancer stem cells (CSC), are believed to be the drivers of therapeutic resistance and rapid recurrence. CSCs are postulated to reside in specific niches characterized by low oxygen tension, limited nutrient supply, and high redox load. Selectively targeting CSC, alone or in combination with cytotoxic agents, as a means to produce durable remissions is an appealing concept. Modeling these cells in in vitro setting is an important step in finding new therapies and/or targets. Multiple reports highlight that forcing cells in culture into 3-dimensionaly architectures (spheroids) re-establishes key progenitor-like transcriptional signatures. Pancreatic cancer is among the diseases with the most dismal outlook which is driven, largely, by recurance following front-line therapies. […] In hopes of deriving new insight into the targeting of these pancreatic CSCs we examined three established pancreatic cancer cell lines in cytotoxicity assays versus a collection of approved and investigational drugs. Importantly, we screened these lines as traditional monolayer (2D) and spheroid (3D) formats to gain an appreciation of agents with differential activity.
Multicellular tumor spheroids from Panc1, MiaPaCa-2, and the primary low-passage tissue culture line SB.06 were seeded in stem cell media (SCM) in nonadherent 6-well plates coated with hydrogel (Corning Life Sciences, Chelmsford, Mass) and pancreatic spheres generated for 14 days before screening. Cells were seeded into 1536-well solid-bottom white tissue culture treated Greiner Bio One Plates (789173-F) using a MultiDrop Combi (Thermofisher Scientific) dispenser and a small sterile cassette. One column was media alone to be used as a :"no cells" control. The plates were then covered with sterilized stainless steel gasketed lids from Kalypsys. After allowing cells to attach for 4 hours, 23 nL of test compound or control (negative control DMSO and positive control 9.2 uM Bortezomib-final) were added from a 1536-well polypropylene compound source plate to each well using a 1536 head pin tool from Kalypsys. Cells were then incubated for 48 hours at 37C, 95% relative humidity and 5% CO2. After 48 hours, plates were removed from the incubator and 3 uL of CellTiter-Glo (Promega) was added using an Aurora Flying Reagent Dispenser Bioraptor. Plates were incubated at room temperature for 10 minutes prior to reading the luminescence on the Viewlux (PerkinElmer). The relative luciferase units are used to calculate the percent activity using the activity of DMSO in the cells and no cells columns for normalization of no inhibition and full inhibition respectively.
For `C=CC(=O)Nc1cccc(Oc2nc(Nc3ccc(N4CCN(C)CC4)cc3OC)ncc2Cl)c1`, the “viability, % of control” value was 98.3% (inactive). Turning to `CCN1CCN(CC(=O)Nc2ccc(-c3cccc4c(=O)cc(N5CCOCC5)oc34)c3sc4ccccc4c23)CC1`, the Potency is 23.5 µM (active). Same read-out and setting: next, `CC1(C)OC2=C(C(=O)c3ccccc3C2=O)[C@H](NCc2ccccc2)[C@H]1O`: 3.32 µM (active). As for `Nc1nccc(Oc2ccc(NC(=O)c3c[nH]cc(-c4ccc(F)cc4)c3=O)cc2F)c1Cl`, the “viability, % of control” value was 75.3% (inactive).

For `C[C@@H](Oc1cc(-n2cnc3ccc(CN4CCN(C)CC4)cc32)sc1C(N)=O)c1ccccc1C(F)(F)F`, the Potency was 0.0037 µM (active). The same measure, in the same setting: next, `CS(=O)(=O)N1CCN(Cc2cc3nc(-c4cccc5[nH]ncc45)nc(N4CCOCC4)c3s2)CC1`: 0.59 µM (active); `CC[C@@H]1C(=O)N(C)c2cnc(Nc3ccc(C(=O)NC4CCC(N5CCN(CC6CC6)CC5)CC4)cc3OC)nc2N1C(C)C` (stereo not given in full): 0.0105 µM (active); `Cc1ccc(C(=O)Nc2ccc(CN3CCN(C)CC3)c(C(F)(F)F)c2)cc1C#Cc1cnc2cccnn12`: 23.5 µM (active). For `NC(=O)Nc1cc(-c2cccc(F)c2)sc1C(=O)N[C@H]1CCCNC1`, the Potency is 1.48 µM (active).

With `Cc1ccc(-c2ncn(-c3ccc(Nc4nccc(-c5cccc(N6CCOCC6)c5)n4)cc3)n2)cn1`, the Potency was 0.0743 µM (active).

`CN1CC[C@@H](c2c(O)cc(O)c3c(=O)cc(-c4ccccc4Cl)oc23)[C@@H](O)C1`: the Potency is 0.132 µM (active). Still for that read-out and setting: in the case of `CC(C)(C)c1cc(C(C)(C)C)c(NC(=O)c2c[nH]c3ccccc3c2=O)cc1O` it was 23.5 µM (active); in that of `C=C1C(=CC=C2CCC[C@]3(C)[C@@H]([C@H](C)C=C[C@H](C)C(C)C)CC[C@@H]23)C[C@@H](O)C[C@@H]1O`, 26.4 µM (active). The same measure, in the same setting: in the case of `CC(C)c1ccc(Cn2ccc3c4c(N)nc(NC5CC5)nc4ccc32)cc1` it was 0.743 µM (active); in that of `C=CC(=O)Nc1cc2c(Nc3ccc(F)c(Cl)c3)ncnc2cc1C#CC(C)(C)N1CCN(C)CC1`, 11.8 µM (active); in that of `C1=CCOCc2cc(ccc2OCCN2CCCC2)Nc2nccc(n2)-c2cccc(c2)OCC1`, 1.87 µM (active). Regarding `N#Cc1c(O)c2c(-c3ccc(-c4ccccc4O)cc3)csc2[nH]c1=O`, the “viability, % of control” value is 128% (inactive). As to `CC[C@@H]1C(=O)N(C)c2cnc(Nc3ccc(C(=O)NC4CCN(C)CC4)cc3OC)nc2N1C1CCCC1`, the Potency is 0.0093 µM (active).

In the case of `O=C(Nc1cc(C(F)(F)F)cc(C(F)(F)F)c1)c1cc(Cl)ccc1O`, the Potency was 0.0332 µM (active).

On to `COCCn1c2c([n+](Cc3cnccn3)c1C)C(=O)c1ccccc1C2=O`, for which the “viability, % of control” value was -7.99% (inactive). On to `COc1cc2ncnc(Nc3ccc(F)c(Cl)c3)c2cc1NC(=O)C=CCN1CCCCC1`, for which the Potency was 23.5 µM (active). The same measure, in the same setting: next, `COC(=O)[C@]12CCC(C)(C)C[C@@H]1[C@@H]1C(=O)C=C3[C@@]4(C)C=C(C#N)C(=O)C(C)(C)[C@@H]4CC[C@@]3(C)[C@]1(C)CC2`: 2.96 µM (active); `CCC[C@H](NC(=O)C(C#N)=Cc1cccc(Br)n1)c1ccccc1`: 20.9 µM (active). Same read-out and setting: in the case of `Nc1cc(C(F)(F)F)c(-c2cc(N3CCOCC3)nc(N3CCOCC3)n2)cn1` it was 1.87 µM (active). Still for that read-out and setting: next, `C=CCn1c(=O)c2cnc(Nc3ccc(N4CCN(C)CC4)cc3)nc2n1-c1cccc(C(C)(C)O)n1`: 0.59 µM (active); `CC(C)[C@H](C(=O)Nc1ccc(C(=O)NO)cc1)c1ccccc1`: 0.418 µM (active).

In the case of `CC(NCc1ccc2c(c1)nc(NC(=O)c1ccc(-c3cn[nH]c3)s1)n2CC(C)(C)O)C(C)(C)C` (stereo not given), the Potency was 0.264 µM (active). With `O=C(C=Cc1c(C(=O)O)[nH]c2cc(Cl)cc(Cl)c12)Nc1ccccc1`, the “viability, % of control” value is 107% (inactive).

For the compound `CC(=O)SC[C@@H](C)C(=O)N1CCC[C@H]1C(=O)N[C@@H](Cc1ccccc1)C(=O)O`, the “viability, % of control” value is 89.3% (inactive). Regarding `Nc1ccc(C(=O)c2cc3c(ccc4ccccc43)[nH]2)cc1`, the Potency was 2.96 µM (active). As to `Clc1ccc2ncc(-c3cccc(NC4CNC4)n3)n2c1`, the “viability, % of control” value was 137% (inactive). For the compound `Cc1[nH]nc2ccc(-c3cncc(OC[C@@H](N)Cc4ccccc4)c3)cc12`, the Potency is 4.69 µM (active). The same measure, in the same setting: in the case of `COc1cccc2nc(-c3cccs3)nc(NN3C(=O)C=C(C)C3=O)c12` it was 16.6 µM (active). As to `CCN(CC)CCCCNc1ncc2cc(-c3cc(OC)cc(OC)c3)c(NC(=O)NC(C)(C)C)nc2n1`, the “viability, % of control” value is 88% (inactive). `CC1=C(CO)C(=O)O[C@@H]([C@@H](C)[C@H]2CC[C@H]3[C@@H]4C[C@H]5O[C@]56[C@@H](O)C=CC(=O)[C@]6(C)[C@@H]4CC[C@]23C)C1`: the Potency was 2.96 µM (active). In the case of `CC(C)C[C@H](NC(=O)CNC(=O)c1cc(Cl)ccc1Cl)B(O)O`, the Potency was 0.187 µM (active). The same measure, in the same setting: next, `CN1CCN(c2ccc3nc(-c4c(N)c5c(F)cccc5[nH]c4=O)[nH]c3c2)CC1`: 33.2 µM (active); `CCOc1cc2ncc(C#N)c(Nc3ccc(F)c(Cl)c3)c2cc1NC(=O)C=CCN(C)C`: 18.7 µM (active). On to `O=C(C=Cc1cccnc1)NCCCCC1CCN(C(=O)c2ccccc2)CC1`, for which the “viability, % of control” value is 80.7% (inactive).

As for `O=C(NCCCNc1nc(Nc2cccc(NC(=O)N3CCCC3)c2)ncc1I)c1cccs1`, the Potency is 11.8 µM (active) and 16.6 µM (active).
